A selection: hits, their analogues and other compounds. The true share with any hit is near 1.8%.
pAkt inh = blocks phosphorylation of Akt. Neuro2A IGF-stimulated pAkt S473 HTRF, 20 min; hits give low values. activity change, % for hits at 50 µM. hit rate 0.32% among 360,000; in the data active means activity change below about -80%; inconclusive means mostly about -51% to -80%
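Neuro2A cells in DMEM with 0.5% FBS, overnight at 37 deg C, given compound at single 50 µM final, then IGF (6 nM final) for 20 min at 37 deg C. Lysed; phospho-Akt Ser473 by HTRF after 24 h, 665/615 ratio.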
PI4K2A block = PI4K2A (human) kinase inhibition; activity change, negative = inhibition, % at 76.9 µM; AID 1346378; hit rate 0.13% among 420,000; purified PI4K2A, ADP-Glo luminescence, 1 h; hits give low values; in the data active means activity change below about -50%; inconclusive means mostly about -30% to -49%;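 further: -100% = wells without enzyme as full effect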
Target sequence (Q9BTU6 whole entry, looked up): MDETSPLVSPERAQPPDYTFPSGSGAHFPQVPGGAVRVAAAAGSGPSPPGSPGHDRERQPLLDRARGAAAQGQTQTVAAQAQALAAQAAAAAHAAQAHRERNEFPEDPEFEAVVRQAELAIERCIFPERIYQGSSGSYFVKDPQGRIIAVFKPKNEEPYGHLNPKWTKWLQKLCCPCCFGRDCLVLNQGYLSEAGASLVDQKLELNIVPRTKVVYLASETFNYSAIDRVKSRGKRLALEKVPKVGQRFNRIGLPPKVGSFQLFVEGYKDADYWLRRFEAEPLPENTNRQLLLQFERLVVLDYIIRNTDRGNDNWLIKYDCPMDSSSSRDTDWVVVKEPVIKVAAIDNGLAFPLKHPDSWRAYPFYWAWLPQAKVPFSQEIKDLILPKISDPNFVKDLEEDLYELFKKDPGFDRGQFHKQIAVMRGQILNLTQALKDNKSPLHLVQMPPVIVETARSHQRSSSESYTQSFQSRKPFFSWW
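Compounds are screened against recombinant PI4K2A using PI as substrate and ATP, the latter dispensed at 300 microM. Reactions run one hour at ambient temperature before ADP-Glo detection; full inhibition defined by wells lacking enzyme.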
PI5P4K alpha inh = PI5P4K alpha (human) kinase inhibition; P48426; PI5P4Kalpha enzyme, ADP-Glo luminescence, 60 min; hits give low values; max response, %; hit rate 1.2% among 330,000; AID 652105; active means max response of -50% or lower; inconclusive means between -30% and -50%; inactive means -30% or higher; further: value at the top dose of about 77 µM
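Luminescence from ADP-Glo served as readout of PI5P4Kalpha activity in a qHTS format. Reaction: enzyme, substrate, compound, ATP at 5 microM final, 60 min at RT.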
Six1-Eya2 inh = inhibitors of human Six1/Eya2 interaction; AID 651725; Q15475+O00167; hit rate 0.56% among 360,000; AlphaScreen GST-Six1/His-Eya2 binding, biochemical; hits give low values; activity change, % (concentration not given with the values)
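GST-Six1 + His-Eya2 (5X stock: 250/500 nM); Tris pH 8.0, 300 mM NaCl, 0.05% BSA, 0.02% Tween 20; GSH donor/Ni acceptor beads; 1 h 37 °C dark; AlphaScreen readout.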
CtBP-E1A blk = blocks the CtBP interaction with E1A; AlphaScreen GST-E1A/His-CtBP binding, 1536-well; hits give low values; hit rate 0.49% among 340,000; activity change, % (no concentration beside the values); AID 651724
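GST-E1A and His-tagged CtBP (125 nM each as 5X stock) were preincubated with pin-transferred compound for 2 h at 37 °C in the dark, then glutathione donor and nickel acceptor beads were added for 1 h before AlphaScreen reading.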
* = called active by the depositor. Unless noted, no stated cut-off is given here; in the data, active means activity change below about -65%; inconclusive means mostly about -30% to -63%; inactive means weaker than that. Unless noted, on the % scale 0 is the no-effect control and ±100 the full control effect.

Screening CCn1c(O)c(C=NCc2cccs2)c(=O)[nH]c1=O returned pAkt inh inactive, PI4K2A block -5.0, PI5P4K alpha inh -24.8, Six1-Eya2 inh 6.5 and CtBP-E1A blk 6.6.
For COC1CC2C=C(C)C=CC=CC(=O)NC(c3ccccc3)CC=CCCC(O)CC(=O)C2=C1O (stereo unspecified) the results were pAkt inh inactive, PI4K2A block -12.5, PI5P4K alpha inh -83.7*, Six1-Eya2 inh -18.5 and CtBP-E1A blk 2.5.
For Cc1cccc(N=Nc2ccc(N(C)C)cc2)c1 the results were pAkt inh inactive, PI4K2A block -5.9, PI5P4K alpha inh 34.0, Six1-Eya2 inh -71.9* and CtBP-E1A blk inconclusive.
For NC(Cc1ccc(F)cc1)c1csc(Nc2ncccn2)n1 (stereo unspecified) the results were pAkt inh inactive, PI4K2A block -5.9, PI5P4K alpha inh 2.1, Six1-Eya2 inh inconclusive and CtBP-E1A blk -68.3*.
O=C(N/N=C/c1c(O)n(-c2ccccc2)c(=S)[nH]c1=O)c1ccccc1 was read as pAkt inh inactive, PI4K2A block 2.8, PI5P4K alpha inh -54.1*, Six1-Eya2 inh -92.0* and CtBP-E1A blk -89.1*.
Cc1ccc[n+](CC(O)Cn2c3ccccc3c3ccccc32)c1 (stereo unspecified) was read as pAkt inh inactive, PI4K2A block -8.0, PI5P4K alpha inh -0.6, Six1-Eya2 inh 9.2 and CtBP-E1A blk 32.6.
For CN1C(=O)/C(=C\c2ccc(N3CCCCCC3)cc2)C(=O)NC1=S the results were pAkt inh inactive, PI4K2A block -2.9, PI5P4K alpha inh -55.9* and Six1-Eya2 inh 1.5.
COC(=O)C1=C(c2ccc(S(C)(=O)=O)cc2)C[C@@H]2CC[C@H]1N2C(=O)NCc1ccco1 was read as pAkt inh inactive, PI4K2A block 0.0, PI5P4K alpha inh 9.5, Six1-Eya2 inh 5.0 and CtBP-E1A blk 4.9.
`O=C1NC(=O)C(=Cc2cc(Cl)ccc2OCc2ccc(C(=O)O)cc2)C(=O)N1` gave pAkt inh inactive, PI4K2A block -21.6, PI5P4K alpha inh -71.1*, Six1-Eya2 inh -1.0 and CtBP-E1A blk -1.8.
For COC1CCCCC1NCCc1ccccc1 (stereo unspecified) the results were pAkt inh inactive, PI4K2A block -4.5, PI5P4K alpha inh -4.9, Six1-Eya2 inh 4.9 and CtBP-E1A blk 6.3.
Screening COC1C(O)C(C)OC(OC2CCC3(C)C(CCC4C3C(O)CC3(C)C(C5=CC(=O)OC5)CCC43O)C2)C1O (stereo unspecified) returned pAkt inh inactive, PI4K2A block -2.3, PI5P4K alpha inh 2.4, Six1-Eya2 inh 8.3 and CtBP-E1A blk -0.6.
Cc1ccc2c(C)cccc2c1 was read as PI4K2A block 6.4, PI5P4K alpha inh -71.1*, Six1-Eya2 inh 8.3 and CtBP-E1A blk -6.5.
For O=[N+]([O-])c1ccc(N2CCCC2)c2ncccc12 the results were pAkt inh inactive, PI4K2A block 5.1, PI5P4K alpha inh -4.5, Six1-Eya2 inh -5.9 and CtBP-E1A blk -22.2.
`O=c1c2ccccc2[se]n1-c1ccccc1` gave pAkt inh inactive, PI4K2A block 1.0, PI5P4K alpha inh -90.9*, Six1-Eya2 inh -7.9 and CtBP-E1A blk inconclusive.
Cc1ccc(N2C(=O)NC(=O)/C(=C/c3ccc(-c4ccc(C(=O)O)c(Cl)c4)o3)C2=O)cc1 was read as pAkt inh inactive, PI4K2A block -6.3, PI5P4K alpha inh inconclusive, Six1-Eya2 inh -14.8 and CtBP-E1A blk 1.2.
`Cc1ccc(O)c(C)c1` gave pAkt inh inactive, PI4K2A block 2.6, PI5P4K alpha inh -1.4, Six1-Eya2 inh -3.4 and CtBP-E1A blk 5.3.
`Oc1c(Br)c(Br)c(Br)c(Br)c1Br` gave pAkt inh inactive, PI4K2A block 1.4, PI5P4K alpha inh -60.5*, Six1-Eya2 inh -3.5 and CtBP-E1A blk -10.9.
CN(C)CCCN=Cc1c(O)n(CCc2ccc(F)cc2)c(=O)[nH]c1=O was read as pAkt inh -119.9%*, PI4K2A block 4.8, PI5P4K alpha inh -10.0, Six1-Eya2 inh -0.4 and CtBP-E1A blk -1.0.
Screening O=C1NC(=O)C(=Cc2coc3ccc(O)cc3c2=O)C(=O)N1 returned pAkt inh inactive, PI4K2A block inconclusive, PI5P4K alpha inh -73.4*, Six1-Eya2 inh 0.0 and CtBP-E1A blk -2.9.
Cc1cc(N2CCCC2)ccc1C=C(C#N)C#N was read as pAkt inh inactive, PI4K2A block 10.2, PI5P4K alpha inh -1.3, Six1-Eya2 inh 3.2 and CtBP-E1A blk 1.5.
`CC(C)CNC(=O)/C=C/C=C/CCCCCC/C=C/c1ccc2c(c1)OCO2` gave pAkt inh inactive, PI4K2A block -2.1, PI5P4K alpha inh 1.5, Six1-Eya2 inh 2.9 and CtBP-E1A blk 9.6.
For C/C(=N\Nc1ccccc1)c1c(O)n(C)c(=O)n(C)c1=O the results were pAkt inh inactive, PI4K2A block 6.6, PI5P4K alpha inh -0.3, Six1-Eya2 inh 11.4 and CtBP-E1A blk 0.0.
[Cl][Pt+2][Cl].[NH-]C1CCCCC1[NH-] (stereo unspecified) was read as pAkt inh inactive, PI4K2A block -6.0, PI5P4K alpha inh inconclusive, Six1-Eya2 inh inconclusive and CtBP-E1A blk -73.3*.
Screening CN(C)c1ccc(C=C2C(=O)NC(=O)NC2=O)cc1 returned pAkt inh inactive, PI4K2A block -10.7, PI5P4K alpha inh inconclusive, Six1-Eya2 inh 1.5 and CtBP-E1A blk -0.7.
`CCCCc1ccc(C(=O)O)nc1` gave pAkt inh inactive, PI4K2A block -7.9, PI5P4K alpha inh 0.1, Six1-Eya2 inh -87.4* and CtBP-E1A blk -68.2*.
Screening O=C1NC(=S)NC(=O)C1=Cc1ccc(OCC(=O)N2CCCC2)cc1 returned pAkt inh inactive, PI4K2A block -11.6, PI5P4K alpha inh -53.8*, Six1-Eya2 inh -0.1 and CtBP-E1A blk -6.5.
`O=C(c1cc(=O)[nH]c2ccc(Br)cc12)N1CCC2(CC1)OCCO2` gave pAkt inh inactive, PI4K2A block 0.1, PI5P4K alpha inh 2.6, Six1-Eya2 inh -10.6 and CtBP-E1A blk -3.7.
CCN(CC)c1ccc(N=Cc2c(O)n(Cc3ccco3)c(=O)[nH]c2=O)cc1 was read as pAkt inh inactive, PI4K2A block -6.7, PI5P4K alpha inh 0.7, Six1-Eya2 inh -0.7 and CtBP-E1A blk -5.5.
`CCCCC(=O)N/N=C/c1c(O)n(Cc2ccc(F)cc2)c(=O)[nH]c1=O` gave pAkt inh inactive, PI4K2A block -0.8, PI5P4K alpha inh -16.9, Six1-Eya2 inh -68.2* and CtBP-E1A blk inconclusive.
`O=C1CC=C2C3CC4N(CCC45c4ccccc4N1C25)CC3=CCO` (stereo unspecified) gave pAkt inh inactive, PI4K2A block -2.9, PI5P4K alpha inh 17.0, Six1-Eya2 inh -1.4 and CtBP-E1A blk 8.2.
